High-throughput results: PubChem BioAssay, several laboratories
MRP resist rev = reversal of MRP1-mediated doxorubicin resistance, primary screen, H69AR cells, doxorubicin co-treatment | H69AR cells + 2 uM doxorubicin, CellTiter-Glo, 72 h | differential viability (reversal), % at 10 µM | hit rate 0.04% among 85,000;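 active = viability drop by adding the cancer drug above about 55%, with treated viability meeting a 40% cutoff, limit read from the data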;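 also: viability without doxorubicin minus viability with 2 µM doxorubicin for each compound; larger differential means the compound sensitizes cells more to doxorubicin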
MRP1 act = H69AR viability gain despite doxorubicin, primary screen, MRP-1 activator project, H69AR cells, CellTiter-Glo. viability rescue. hit rate 0.61% among 140,000. viability increase, % at 10 µM;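 active = viability gain under doxorubicin at or above a set limit, the compound median plus 3 SD, cut at about 4.7% in these data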;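 also: MRP-1 overexpressing cells given doxorubicin 25 µM after compound pretreatment; 18-22 h compound pretreatment then 72 h with doxorubicin before readout; 0% = doxorubicin-only wells and 100% = vehicle-treated cells without doxorubicin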
SDO1 yeast rescue = growth rescue of sdo1-depleted yeast, primary screen, S. cerevisiae, bone marrow failure model; z-score at 10 µM; AID 817, 2007; hit rate 0.21% among 140,000; S. cerevisiae sdo1-depleted JHY4D growth rescue, OD600 30 h; hits give high values; pdr5 snq2 efflux-pump mutant strain;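 active = z-score above 3 at both the 24 hr and the 30 hr optical density reads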;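 also: z-score against mean and SD of all compound wells on the same plate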
Phagocytosis inh = inhibitors of macrophage phagocytosis, primary screen, imaging, J774A.1 cells, IgG beads. J774A.1 macrophage IgG-bead phagocytosis. inhibition, % at 5 µM. hit rate 0.07% among 110,000;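 active = inhibition above the mean of the plate negative controls plus 5 SD, cut at about 13% in these data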;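 also: phagocytic index as fraction of beads internalized from green versus red external bead signal; plate controls were DMSO negative control for no effect and cytochalasin-D positive control for full effect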
sEH act = soluble epoxide hydrolase activators, primary screen, biochemical, human sEH; hit rate 0.04% among 91,000; AID 717, 2007; activation, % at 2 µM; purified human sEH enzymatic activity, activator screen; in the data active = activation above about 37%
Target sequence (P34913 whole entry, looked up): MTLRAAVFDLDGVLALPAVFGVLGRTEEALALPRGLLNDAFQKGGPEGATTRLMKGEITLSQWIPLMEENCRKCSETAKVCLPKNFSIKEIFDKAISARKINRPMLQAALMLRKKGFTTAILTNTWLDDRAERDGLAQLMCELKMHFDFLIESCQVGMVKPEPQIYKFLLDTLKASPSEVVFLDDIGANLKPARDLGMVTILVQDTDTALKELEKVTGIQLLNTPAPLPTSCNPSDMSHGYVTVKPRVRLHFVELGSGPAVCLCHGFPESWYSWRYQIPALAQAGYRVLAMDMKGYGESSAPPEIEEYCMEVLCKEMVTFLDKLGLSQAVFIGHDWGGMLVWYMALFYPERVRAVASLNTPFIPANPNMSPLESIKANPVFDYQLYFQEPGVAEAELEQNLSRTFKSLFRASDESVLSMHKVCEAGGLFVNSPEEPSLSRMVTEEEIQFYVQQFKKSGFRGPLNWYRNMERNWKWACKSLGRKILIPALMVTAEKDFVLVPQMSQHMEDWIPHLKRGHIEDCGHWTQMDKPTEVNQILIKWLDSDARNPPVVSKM
sEH inhibitor = soluble epoxide hydrolase inhibitors, primary screen, biochemical, human sEH. Bifunctional epoxide hydrolase 2 (Homo sapiens), P34913. recombinant human sEH enzymatic activity assay. inhibition, % at 2 µM. hit rate 0.34% among 91,000; in the data active = inhibition above about 80%
The depositor's hits bear a star; / = no result shown; [ ] = another dose, or the depositor's remark. Most compounds without a hit are left out; they make up all but 1% or so of the library.

SMILES	MRP resist rev	MRP1 act	SDO1 yeast rescue	Phagocytosis inh	sEH act	sEH inhibitor
Cc1ccc(Cc2nnc3n(-c4ccccc4)nc(C(=O)c4ccccc4)n3c2=O)cc1	-48.6	-5.9	-1	/	6.7	-4.1
O=C(CSc1nnc(-c2cccnc2)o1)Oc1ccccc1	/	1.5	0.42	26.4*[artifact]	14.9	-14.7
CCOc1ccc2nc(SCC#N)c(C#N)cc2c1	-8.8	5.0*	-1.67	0.5	-19.1	22.1
CCn1c(C(=O)N2CCC(C(=O)NCCCSC3CCCCC3)CC2)cc2sccc21	-8.1	-1.5	-2.56	0.0	-95.9	95.9*
CC(Cc1cccs1)NC(=O)Nc1cccc(Cl)c1 (stereo unspecified)	15.5	-0.7	-1.11	0.3	-84.7	84.2*
COc1ccc2c(c1)CCc1c(C(=O)Nc3ccc(OC)c(OC)c3)noc1-2	-5.6	-1.4	0.33	0.9	2.5	-2.9
Cc1ccc(C(=O)CSc2nnc(COc3cccc4cccnc34)o2)cc1	3.1	-3.3	-1.94	0.4	-3.6	3.5
O=C(NC(=S)NC(=O)c1ccccc1F)c1ccccc1F	/	7.1*	0.29	-0.6	/	/
N#Cc1c(NC(=O)CSc2nnc(-c3ccccc3)o2)sc2c1CCCC2	/	0.8	0.03	-0.4	22.5	-19.1
Cc1cccc(-n2c(SCC(=O)Nc3ncc(Cl)cc3Cl)nc3ccccc32)c1	/	5.9*	-0.75	-11.7	/	/
Cc1ccc(OCc2ccc(C(=O)O)o2)c([N+](=O)[O-])c1	/	-1.8	1.39	-5.7	/	/
CC(=O)Nc1ccc2[nH]c(C)c(CC=C(Cl)Cl)c(=O)c2c1	-6.3	6.8*	0.65	-1.3	-1.6	2.5
O=C(CN1CCOc2ccccc21)NC1CCCCCCC1	1.5	/	/	/	-86.7	86.5*
CC(C)[C@H](NC(=O)c1ccccc1)C(=O)OCC(=O)/C=C1/N(C)c2ccccc2C1(C)C	/	4.8*	-0.35	3.0	/	/
O=C(Cc1ccc(-n2c(=O)[nH]c3ccsc3c2=O)cc1)N1CCN(c2ccc(Cl)cc2)CC1	/	5.0*	0.33	-5.7	/	/
Cc1cc(NS(=O)(=O)c2ccc(Nc3nc(-c4sc(NC(=O)c5ccccc5)nc4C)cs3)cc2)no1	-1.9	-1.7	-2.06	-0.4	-93.7	93.6*
CCSc1nnc(-c2ccc(C)cc2)c2ccccc12	/	5.6*	-1.95	-5.8	/	/
COc1ccc(-c2nc3cc(NC(=O)Cc4ccc(OC)c(OC)c4)ccc3o2)cc1	-12.2	0.8	1.4	-0.9	-80.4	80.1*
COc1ccc(OCc2nnc(SCC(=O)N3c4ccccc4Sc4ccc(Cl)cc43)o2)cc1	/	14.6*	-0.43	/	-0.5	3.2
O=C(NC1CCCCC1)C(c1cccnc1)N(C(=O)CCl)c1cccc(Cl)c1 (stereo unspecified)	/	-4.9	-1.37	21.3	/	/
Cc1cc(C)n2nc(C(=O)Nc3nnc(C4CC4)s3)nc2n1	7.6	5.2*	0.31	0.8	6.5	-2.8
O=C(CN1CCOc2ccccc21)NC1CCN(Cc2ccccc2)CC1	-3.4	-1.7	-0.17	0.5	3.8	-5.2
COc1ccc(N2CCC(CNC(=O)Nc3cccc(OC)c3)C2)cc1 (stereo unspecified)	-5.2	-1.6	-1.08	-1.5	-85.8	85.8*
CSCCC(NC(=O)c1cc([N+](=O)[O-])ccc1Cl)C(=O)O (stereo unspecified)	/	-1.2	0.92	-6.8	/	/
CCSc1nnc(NC(=O)C(NC(=O)c2ccc(Cl)cc2)C(C)C)s1 (stereo unspecified)	/	-0.1	0	-0.8	/	/
SMILES	MRP resist rev	MRP1 act	SDO1 yeast rescue	Phagocytosis inh	sEH act	sEH inhibitor
OCCN=C1CCCc2c1[nH]c1ccc(Br)cc21	/	5.2*	-0.32	/	-10.0	12.6
Cc1ccc(C(=O)CSc2nnc(COc3cccc(C)c3)o2)cc1	92.3*	-1.7	-1.51	-2.6	8.1	-8.5
S=c1[nH]nc(COc2ccc(Cl)cc2)o1	6.3	4.9*	0.98	-1.7	/	/
COc1cccc(OCc2nnc(SCC(=O)N3c4ccccc4Sc4ccc(Cl)cc43)o2)c1	/	-3.3	-0.12	-12.8	/	/
Cc1cccc(OCc2nnc(SCC(=O)N3c4ccccc4Sc4ccc(Cl)cc43)o2)c1	/	-1.8	0.37	-7.2	/	/
CC1(C)NC(=O)N(CC(=O)Nc2nc(-c3ccc(F)cc3)cs2)C1=O	/	-1.7	0.41	-0.5	-1.1	0.8
Cc1csc(NC(=O)c2nc3nc(C)cc(C)n3n2)n1	-2.8	-2.0	0.05	/	/	/
Cc1ccc(N=Nc2c(N)[nH]n3c(=O)cc(-c4ccccc4)nc23)cc1	/	6.0*	1.98	/	3.3	-2.6
CCOC(=O)c1c(-c2ccc(C)o2)csc1NC(=O)CSc1ncn[nH]1	3.1	6.8*	-0.69	-1.7	14.6	-15.2
N/C(Cc1cccs1)=N\OC(=O)COc1ccc(Br)cc1	-3.2	5.3*	-2.26	-3.1	-2.8	3.7
Cn1nnc2cc(C(=O)Nc3cccnc3)ccc21	-2.7	-1.8	1.57	-0.8	-3.9	3.5
Cc1cccc(N2CCN(C(=O)Cc3ccc(-n4c(=O)[nH]c5ccsc5c4=O)cc3)CC2C)c1 (stereo unspecified)	/	-1.1	-0.51	-5.3	/	/
Brc1cc2c(cc1COc1ccc(-c3nn[nH]n3)cc1)OCO2	-30.8	5.0*	0.1	/	-3.3	3.4
COc1ccc(/C=N/NC(=O)Cc2cc(OC)c(OC)cc2[N+](=O)[O-])cc1	/	0.2	0.25	-10.9	/	/
CCc1cc2c(=O)n(CC)c(SC(C)C(=O)Nc3c(C)n(C)n(-c4ccccc4)c3=O)nc2s1 (stereo unspecified)	-10.2	-4.0	0.24	/	4.1	-2.6
Cc1oc(C(=O)Nc2ccc(C(=O)O)cc2)cc1COc1ccccc1	1.6	7.2*	1.41	0.5	13.0	-14.6
CCCCCCCCNC(=O)c1cnsn1	/	-0.4	1.32	-3.3	/	/
Cc1[nH]c2ccccc2c1C(=O)C(=O)NCCC1=CCCCC1	/	12.0*	-0.28	-10.8	/	/
CCCCC(CC)CNC(=O)C1CCCN(S(=O)(=O)c2cnc[nH]2)C1 (stereo unspecified)	12.7	1.5	1.07	-0.1	-83.3	83.3*
O=C(CSc1ccc2ccccc2n1)Nc1nsc(-c2ccc(Cl)cc2)n1	/	-0.1	-0.93	31.0*[artifact]	/	/
Cc1nc2ccccc2c(=O)n1/N=C/c1c(O)ccc2oc3c(c12)CCCC3	-13.8	5.9*	-0.73	0.6	-8.6	8.6
Cc1ccc(OCc2nnc(SCC(=O)N3c4ccccc4Sc4ccc(Cl)cc43)o2)cc1	/	10.8*	-0.28	-2.0	/	/
NC(=O)C1(N2CCCCC2)CCN(C(=S)Nc2ccccc2)CC1	/	-0.4	0.15	-5.5	/	/
COc1cc(/C=N\NC(=O)C2CC3C=CC2C3)ccc1O (stereo unspecified)	/	-2.1	1.16	-5.9	/	/
CC(C)CN1C(=O)c2ccc(C(=O)NCc3ccc4c(c3)OCO4)cc2C1=O	14.7	-2.1	0.86	/	-81.7	81.4*
Cc1ccc(C)c(C(C)NC(=O)C2C3CCC(O3)C2C(=O)O)c1 (stereo unspecified)	-29.9	-5.1	1.27	-0.1	-6.2	9.0
